Assay [1] in a line: TOX21_p53_BLA_p4_viability: Viability Assessment in the Tox21 HCT-116 p53 Agonism Beta-lactamase Assay, Phase 4 (AID 2283597).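 Further: hits lower the luminescence signal meaning cytotoxicity.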 In a few lines:
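Cytotoxicity as reduced cellular ATP (CellTiter-Glo luminescence, 30 min room temperature), measured in the same wells following the CCF4 FRET p53 reading. Human HCT-116 cells received compounds in DMSO (217-fold dilution) for 16 h.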

Assay [2] deals with Cellular tumor antigen p53 (Homo sapiens) (UniProt P04637). The assay can be described thus: TOX21_p53_BLA_p5_ratio: Tox21 HCT-116 p53 Agonism Beta-lactamase Assay, Ratio, Phase 5 (AID 2283599). Summed up:
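Beta-lactamase reporter ratio (blue 460 nm over green 530 nm, 405 nm excitation) after 2 h CCF4-AM loading, in HCT-116 cells exposed 16 h at 37 C to compounds pinned at 217-fold dilution. Increases relative to DMSO baseline scored.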

Assay [3] can be described thus: TOX21_p53_BLA_p5_viability: Viability Assessment in the Tox21 HCT-116 p53 Agonism Beta-lactamase Assay, Phase 5 (AID 2283600). In a few lines:
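Viability came from CellTiter-Glo ATP luminescence, read after 30 min at room temperature. Before this, HCT-116 p53-bla cells (4000/well) had 16 hours of compound exposure at 37C, with DMSO stocks diluted 217-fold on transfer.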

Assay [4] has as its target Cellular tumor antigen p53 (Homo sapiens) (UniProt P04637). The assay can be described thus: TOX21_p53_BLA_p4_ratio: Tox21 HCT-116 p53 Agonism Beta-lactamase Assay, Ratio, Phase 4 (AID 2283601). Summed up:
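Signal is the blue/green (460nm/530nm) ratio of cleaved versus uncleaved CCF4-AM substrate, read after 2 h substrate loading. Cells were HCT116 carrying the p53-responsive beta-lactamase reporter, dosed 16 h at 37C, 5% CO2; CellTiter-Glo measured in parallel.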

Assay [5] is described as follows: Tanguay_ZF_120hpf_MORT_legacy: (Legacy) Oregon State University Tanguay Lab 120 Hour Post-fertilization zebrafish Assay for Mortality (AID 2283633).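 On AC50: fitted as increase in binary mortality versus DMSO negative control.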 Summed up:
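Static waterborne exposure from 6 to 120 hpf at 28C of single dechorionated wild-type (5D) embryos per well, 0.64% DMSO final. Death recorded present/absent by brightfield at 24 and 120 hpf.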

The nature of assay [6]: Tanguay_ZF_120hpf_YSE_legacy: (Legacy) Oregon State University Tanguay Lab 120 Hour Post-fertilization zebrafish Assay for Yolk Sac Edema (AID 2283634).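 On AC50: actives raise the incidence of yolk sac edema above the DMSO baseline.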 Summed up:
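Presence or absence of yolk sac edema was recorded at 120 hpf in surviving larvae. These were wild-type Tropical 5D embryos, chorion removed at 4 hpf, held in static exposure at 28C from 6 hpf with 0.64% DMSO vehicle.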

Assay [7] in a line: Tanguay_ZF_120hpf_EYE_legacy: (Legacy) Oregon State University Tanguay Lab 120 Hour Post-fertilization zebrafish Assay for Eye Malformation (AID 2283636).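 Further: binary presence or absence of eye malformation scored by brightfield in 120 hpf larvae.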 In a few lines:
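Binary brightfield scoring of eye defects at 120 hpf after static exposure from 6 hpf of single pronase-dechorionated wild-type embryos (28C, 0.64% DMSO). Non-mortality endpoints omitted where embryos died; fit vs DMSO.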

The nature of assay [8]: Tanguay_ZF_120hpf_SNOU_legacy: (Legacy) Oregon State University Tanguay Lab 120 Hour Post-fertilization zebrafish Assay for Snout Malformation (AID 2283637). In a few lines:
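Binary snout-malformation call at 120 hpf in wild-type 5D embryos, chorion removed by pronase, under static exposure from 6 hpf at 28C (0.64% DMSO). Embryos dying by 24 or 120 hpf excluded.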

Assay [9] can be described thus: Tanguay_ZF_120hpf_JAW_legacy: (Legacy) Oregon State University Tanguay Lab 120 Hour Post-fertilization zebrafish Assay for Jaw Malformation (AID 2283638).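 On AC50: active means more embryos with jaw malformation than DMSO controls.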 Summed up: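 Binary jaw-malformation call at 120 hpf by brightfield microscopy. Embryos (Tropical 5D strain, chorion removed at 4 hpf) were dosed statically at 6 hpf, one per well, at 28C with 0.64% DMSO. Embryos that died were not scored.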

Assay [10] in a line: Tanguay_ZF_120hpf_AXIS_legacy: (Legacy) Oregon State University Tanguay Lab 120 Hour Post-fertilization zebrafish Assay for Body Axis Malformation (AID 2283635). Summed up:
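Binary scoring of axis defects at 120 hpf under brightfield, fitted positive versus DMSO. Tropical 5D embryos, chorion removed by pronase at 4 hpf, were singly exposed in sealed, dark plates at 28C from 6 hpf; DMSO 0.64% final.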

SMILES strings stand for the structures. Where “and” joins values, the source holds several entries; their conditions need not be identical. Equal entries are not always repeated. Records with an inconclusive call do not appear. Where a structure was tested more than once in an assay, its records may differ in their call. Calls of active or inactive are those of the source. How the source made its calls: active means hit-call score of the fitted dose curve at least 0.9, where 1 is the maximum; inconclusive means response in the unintended direction; inactive means score below 0.9.

Chain of Cellular tumor antigen p53 (Homo sapiens) (P04637 whole entry, looked up): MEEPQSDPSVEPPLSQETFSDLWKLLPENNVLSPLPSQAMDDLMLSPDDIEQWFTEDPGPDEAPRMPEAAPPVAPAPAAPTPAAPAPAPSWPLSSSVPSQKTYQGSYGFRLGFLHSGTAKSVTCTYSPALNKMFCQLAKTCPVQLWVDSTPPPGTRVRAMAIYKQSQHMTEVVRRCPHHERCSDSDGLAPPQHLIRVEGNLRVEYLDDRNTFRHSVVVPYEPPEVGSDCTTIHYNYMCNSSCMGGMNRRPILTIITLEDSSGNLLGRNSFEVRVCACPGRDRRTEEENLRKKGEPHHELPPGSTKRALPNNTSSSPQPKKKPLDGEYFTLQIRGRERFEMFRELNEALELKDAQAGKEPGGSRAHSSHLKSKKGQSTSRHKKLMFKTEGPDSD

Turning to `CCc1c(C(=O)NN2CCCCC2)nn(-c2ccc(Cl)cc2Cl)c1-c1ccc(Br)cc1`, the AC50 in [1] was 2.1 µM (active). For the same molecule, the result in assay [2], in assay [3], in assay [4], in assay [5], in assay [6] and in assay [7] was inactive. The outcome in [8] and in assay [9] was inactive.
For `Cc1ccc(C(C)C)c(O)c1`, the values for the AC50 in assay [1] and in assay [2] were 60.5 µM (active) and 73.2 µM (active), respectively. Further, the molecule was classed as inactive in assay [1], in [2], in assay [3], in assay [5], in [6] and in assay [10]. Besides, the outcome in assay [7] and in [8] was inactive.
Take `Nc1nc(N)c2nc(CNc3ccc(C(=O)N[C@@H](CCC(=O)O)C(=O)O)cc3)cnc2n1`: the AC50 is 0.0491 µM (active) in assay [1], 0.158 µM (active) in assay [2] and 0.0649 µM (active) in assay [3]. Besides, the result in assay [1], in [2], in [5], in [6], in assay [7] and in [8] was inactive. For the same molecule, in assay [9], the molecule was called inactive.
Consider `Nc1ccc2c(c1)C(=O)c1ccccc1C2=O`, for which the outcome in [1], in [2], in [3], in assay [4], in [5] and in assay [6] was inactive. Moreover, the molecule was classed as inactive in assay [10], in assay [7], in assay [8] and in assay [9].
As to `Nc1ccccc1N`, the AC50 in [1] is 23 µM (active); in [6], 46.3 µM (active); in assay [9], 49.4 µM (active). Moreover, the molecule was classed as inactive in assay [1], in [2], in [3], in [5], in assay [10] and in assay [7]. For the same molecule, in assay [8], the molecule was called inactive.
For `Cc1cccc(C)c1O`, the result in [1], in assay [2], in [3], in [4], in [5] and in assay [6] was inactive. Moreover, the result in assay [10], in assay [7], in assay [8] and in [9] was inactive.
`O=C(O)Cc1ccccc1Nc1c(Cl)cccc1Cl`: the AC50 in assay [1] was 46.1 µM (active); in assay [2], 86.4 µM (active); in assay [5] it was 30.6 µM (active). The outcome in assay [2], in assay [6], in [10], in assay [7], in assay [8] and in assay [9] was inactive.
With `COc1cc(/C=C/C(=O)CC(=O)/C=C/c2ccc(O)c(OC)c2)ccc1O`, the AC50 in assay [1] is 88.4 µM (active) and 23 µM (active); in assay [2], 14 µM (active) and 39.4 µM (active) and 7.67 µM (active); in assay [3], 80.7 µM (active) and 22.5 µM (active); in assay [4], 14 µM (active) and 36.5 µM (active) and 7.12 µM (active). Moreover, in assay [1], the result was inactive.
With `Cc1c(C(=O)O)c(O)cc2c1C(=O)c1c(O)c([C@@H]3O[C@H](CO)[C@@H](O)[C@H](O)[C@H]3O)c(O)c(O)c1C2=O`, the molecule was classed as inactive in [1], in [2], in [3], in [4], in [5] and in [6]. Further, the molecule was called inactive in assay [7], in [8] and in assay [9].
On to `CC(=O)OC/C=C(\C)CCC=C(C)C`, for which the molecule was classed as inactive in assay [1], in assay [2], in assay [3], in [4], in assay [5] and in assay [6]. Besides, the molecule was called inactive in [10], in [7], in assay [8] and in assay [9].
On to `O=C(OCCCCCOC(=O)c1ccccc1)c1ccccc1`, for which the call in [1], in assay [2], in assay [3], in assay [4], in assay [5] and in assay [6] was inactive. Further, the molecule was classed as inactive in [7], in [8] and in assay [9].
Regarding `CCOc1ccc2c(c1)C(C)=CC(C)(C)N2`, the result in assay [1], in [2], in assay [3], in [4], in assay [5] and in [6] was inactive. For the same molecule, the outcome in assay [7] was inactive. Further, the AC50 in assay [2] was 67.7 µM (active); in assay [4], 76.6 µM (active); in assay [8], 19.4 µM (active); in assay [9], 15.9 µM (active).
For the molecule `Cc1ccc(Cl)cc1`, the outcome in [1], in [2], in assay [3], in assay [4], in [5] and in assay [6] was inactive. The result in [7], in assay [8] and in assay [9] was inactive.
As to `Cc1cc(=O)[nH]c(=S)[nH]1`, the molecule was called inactive in assay [1], in assay [2], in assay [3], in [4], in [5] and in assay [6]. Also, the molecule was classed as inactive in [10], in [7], in assay [8] and in [9].
With `CCCCCCCCCCCCCO`, the result in assay [1], in [2], in assay [3], in assay [4], in assay [5] and in [6] was inactive. Also, the molecule was classed as inactive in assay [7], in [8] and in assay [9].
Take `O=c1c(O)c(-c2ccc(O)c(O)c2)oc2cc(O)cc(O)c12`: the AC50 in assay [1] is 34.7 µM (active); in assay [2], 44.4 µM (active) [middle of 4 runs]. The outcome in [1], in [3], in assay [5], in [6], in [10] and in [8] was inactive. Further, the call in assay [9] was inactive.
For `CN[C@H]1CC[C@@H](c2ccc(Cl)c(Cl)c2)c2ccc(S(N)(=O)=O)cc21`, the AC50 in [1] is 61.9 µM (active); in assay [2], 82.5 µM (active); in assay [3], 85.5 µM (active); in assay [4] it was 86.1 µM (active). In addition, the outcome in assay [5], in assay [6], in [10], in assay [8] and in [9] was inactive.
`O=c1[nH]cc(F)c(=O)[nH]1`: the AC50 in [1] is 15.7 µM (active) and 9.55 µM (active); in assay [2], 3.72 µM (active) and 3.09 µM (active) and 4.2 µM (active); in [3], 1.68 µM (active). Further, the molecule was classed as inactive in [1], in assay [3], in assay [5], in [10], in assay [7] and in [8]. Also, the result in assay [9] was inactive.
As to `CC(=O)Oc1ccccc1C(=O)O`, the call in assay [1], in assay [2], in assay [3], in assay [4], in assay [5] and in assay [6] was inactive. For the same molecule, the result in assay [10], in assay [8] and in assay [9] was inactive.
